The supplement of paper PMC11732987, “Enantioselective OTUD7B fragment discovery through chemoproteomics screening and high-throughput optimisation” (Communications Chemistry, 2025)

Assays:
Assay in all cases: log2 ratio of Biotin-Ahx-Ub-VS probe labelling (fragment/DMSO); higher = less target engagement (more negative = stronger competition), active = hit call of the paper (q ≤ 0.05, log2 ratio ≤ -1)
Details in all cases: compound concentration: 200 uM; treatment time: 3 h
USP19 = target: T1, USP19 (UniProt O94966)
T1 sequence (whole entry): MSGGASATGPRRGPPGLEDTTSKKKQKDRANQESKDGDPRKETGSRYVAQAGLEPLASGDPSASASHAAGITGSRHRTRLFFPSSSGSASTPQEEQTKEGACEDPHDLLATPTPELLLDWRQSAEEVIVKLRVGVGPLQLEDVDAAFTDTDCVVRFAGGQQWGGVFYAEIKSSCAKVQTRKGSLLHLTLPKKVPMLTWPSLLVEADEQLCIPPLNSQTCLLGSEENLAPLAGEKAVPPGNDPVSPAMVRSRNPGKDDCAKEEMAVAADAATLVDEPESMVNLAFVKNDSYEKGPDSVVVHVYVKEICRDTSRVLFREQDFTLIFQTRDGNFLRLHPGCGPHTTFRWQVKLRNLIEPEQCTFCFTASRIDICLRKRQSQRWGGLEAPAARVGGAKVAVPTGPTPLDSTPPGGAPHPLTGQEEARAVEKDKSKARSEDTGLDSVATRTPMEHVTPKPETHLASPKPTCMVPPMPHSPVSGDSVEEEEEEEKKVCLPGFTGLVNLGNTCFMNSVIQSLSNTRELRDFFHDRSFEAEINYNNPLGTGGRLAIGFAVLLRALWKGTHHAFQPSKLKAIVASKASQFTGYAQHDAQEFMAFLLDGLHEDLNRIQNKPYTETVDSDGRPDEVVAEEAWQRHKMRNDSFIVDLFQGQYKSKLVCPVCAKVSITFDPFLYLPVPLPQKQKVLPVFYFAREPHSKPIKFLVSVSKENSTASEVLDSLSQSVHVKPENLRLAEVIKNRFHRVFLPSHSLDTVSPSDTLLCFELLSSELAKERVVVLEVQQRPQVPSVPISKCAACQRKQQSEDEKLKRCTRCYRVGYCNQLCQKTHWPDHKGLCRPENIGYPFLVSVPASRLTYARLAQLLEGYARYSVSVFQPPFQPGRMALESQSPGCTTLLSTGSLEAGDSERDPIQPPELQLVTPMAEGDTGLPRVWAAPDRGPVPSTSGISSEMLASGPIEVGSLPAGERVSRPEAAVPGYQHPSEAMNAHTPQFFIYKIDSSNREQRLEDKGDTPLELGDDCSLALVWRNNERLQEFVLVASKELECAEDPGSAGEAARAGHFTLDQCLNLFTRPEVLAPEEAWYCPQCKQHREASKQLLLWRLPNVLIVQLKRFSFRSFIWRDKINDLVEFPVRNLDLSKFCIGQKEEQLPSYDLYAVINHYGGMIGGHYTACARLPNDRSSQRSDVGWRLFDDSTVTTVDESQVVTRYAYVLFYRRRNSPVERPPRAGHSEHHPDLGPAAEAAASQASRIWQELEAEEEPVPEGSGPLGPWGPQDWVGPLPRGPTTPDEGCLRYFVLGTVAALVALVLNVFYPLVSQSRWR
Procedure, shortened: (§1)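 The table lists average log2 ratios of fragment over vehicle, from an unpaired t-test on global-median-normalised Spectronaut label-free quantities. Proteins with ≥2 unique peptides were used. Samples were HEK293T lysate (495 µg) treated in triplicate with fragment at 200 µM or vehicle for 3 h, then with Biotin-Ahx-Ub-VS (0.5 µM final) for 1 h, with labelled DUBs NeutrAvidin-enriched and run by diaPASEF LC-MS/MS.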

USP22 = target: T2, USP22 (UniProt Q9UPT9)
T2 sequence (whole entry): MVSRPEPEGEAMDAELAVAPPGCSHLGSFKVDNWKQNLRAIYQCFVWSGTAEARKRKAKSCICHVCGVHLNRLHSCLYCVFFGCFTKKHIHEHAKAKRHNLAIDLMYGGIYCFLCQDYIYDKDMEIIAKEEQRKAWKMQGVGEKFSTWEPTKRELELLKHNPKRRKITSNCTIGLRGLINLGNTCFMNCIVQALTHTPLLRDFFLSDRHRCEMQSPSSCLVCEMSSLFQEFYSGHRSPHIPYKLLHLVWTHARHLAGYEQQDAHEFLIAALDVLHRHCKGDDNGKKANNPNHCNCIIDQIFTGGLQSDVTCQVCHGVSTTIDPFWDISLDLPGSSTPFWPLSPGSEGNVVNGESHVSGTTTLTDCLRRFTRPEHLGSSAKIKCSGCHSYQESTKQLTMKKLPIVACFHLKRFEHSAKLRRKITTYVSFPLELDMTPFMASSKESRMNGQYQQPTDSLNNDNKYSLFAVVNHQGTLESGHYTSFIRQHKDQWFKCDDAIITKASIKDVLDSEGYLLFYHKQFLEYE
Procedure, shortened: as §1

USP24 = USP24 (UniProt Q9UPU5)
Procedure, shortened: as §1

USP25 = target: T3, USP25 (UniProt Q9UHP3)
T3 sequence (whole entry): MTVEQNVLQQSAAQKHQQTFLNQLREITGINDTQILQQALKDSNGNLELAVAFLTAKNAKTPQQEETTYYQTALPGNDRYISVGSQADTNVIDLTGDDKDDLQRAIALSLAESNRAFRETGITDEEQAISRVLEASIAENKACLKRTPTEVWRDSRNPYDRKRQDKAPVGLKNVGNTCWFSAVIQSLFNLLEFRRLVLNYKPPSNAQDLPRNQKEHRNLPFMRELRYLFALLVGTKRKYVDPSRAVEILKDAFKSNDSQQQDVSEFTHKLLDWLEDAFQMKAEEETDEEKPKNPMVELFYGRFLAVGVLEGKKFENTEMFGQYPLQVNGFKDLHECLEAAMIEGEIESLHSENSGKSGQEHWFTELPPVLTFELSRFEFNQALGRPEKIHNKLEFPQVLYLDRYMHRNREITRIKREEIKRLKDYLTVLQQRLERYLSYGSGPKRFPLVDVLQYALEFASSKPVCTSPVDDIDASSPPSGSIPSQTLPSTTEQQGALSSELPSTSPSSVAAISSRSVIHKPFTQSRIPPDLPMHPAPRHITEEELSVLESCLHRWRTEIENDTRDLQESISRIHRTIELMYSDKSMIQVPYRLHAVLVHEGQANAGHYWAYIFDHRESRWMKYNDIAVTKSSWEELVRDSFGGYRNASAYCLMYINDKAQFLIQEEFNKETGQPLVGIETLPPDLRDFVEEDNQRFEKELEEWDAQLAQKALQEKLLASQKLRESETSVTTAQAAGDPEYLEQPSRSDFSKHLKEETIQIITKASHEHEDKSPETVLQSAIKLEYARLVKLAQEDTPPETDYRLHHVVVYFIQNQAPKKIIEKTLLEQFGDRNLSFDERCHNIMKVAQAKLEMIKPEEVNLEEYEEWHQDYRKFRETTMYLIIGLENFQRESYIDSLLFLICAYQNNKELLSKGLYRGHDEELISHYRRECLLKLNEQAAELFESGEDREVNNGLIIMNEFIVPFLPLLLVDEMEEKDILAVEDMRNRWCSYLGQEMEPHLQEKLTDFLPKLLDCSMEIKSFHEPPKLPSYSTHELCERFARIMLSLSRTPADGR
Procedure, shortened: as §1

USP28 = target: T4, USP28 (UniProt Q96RU2)
T4 sequence (whole entry): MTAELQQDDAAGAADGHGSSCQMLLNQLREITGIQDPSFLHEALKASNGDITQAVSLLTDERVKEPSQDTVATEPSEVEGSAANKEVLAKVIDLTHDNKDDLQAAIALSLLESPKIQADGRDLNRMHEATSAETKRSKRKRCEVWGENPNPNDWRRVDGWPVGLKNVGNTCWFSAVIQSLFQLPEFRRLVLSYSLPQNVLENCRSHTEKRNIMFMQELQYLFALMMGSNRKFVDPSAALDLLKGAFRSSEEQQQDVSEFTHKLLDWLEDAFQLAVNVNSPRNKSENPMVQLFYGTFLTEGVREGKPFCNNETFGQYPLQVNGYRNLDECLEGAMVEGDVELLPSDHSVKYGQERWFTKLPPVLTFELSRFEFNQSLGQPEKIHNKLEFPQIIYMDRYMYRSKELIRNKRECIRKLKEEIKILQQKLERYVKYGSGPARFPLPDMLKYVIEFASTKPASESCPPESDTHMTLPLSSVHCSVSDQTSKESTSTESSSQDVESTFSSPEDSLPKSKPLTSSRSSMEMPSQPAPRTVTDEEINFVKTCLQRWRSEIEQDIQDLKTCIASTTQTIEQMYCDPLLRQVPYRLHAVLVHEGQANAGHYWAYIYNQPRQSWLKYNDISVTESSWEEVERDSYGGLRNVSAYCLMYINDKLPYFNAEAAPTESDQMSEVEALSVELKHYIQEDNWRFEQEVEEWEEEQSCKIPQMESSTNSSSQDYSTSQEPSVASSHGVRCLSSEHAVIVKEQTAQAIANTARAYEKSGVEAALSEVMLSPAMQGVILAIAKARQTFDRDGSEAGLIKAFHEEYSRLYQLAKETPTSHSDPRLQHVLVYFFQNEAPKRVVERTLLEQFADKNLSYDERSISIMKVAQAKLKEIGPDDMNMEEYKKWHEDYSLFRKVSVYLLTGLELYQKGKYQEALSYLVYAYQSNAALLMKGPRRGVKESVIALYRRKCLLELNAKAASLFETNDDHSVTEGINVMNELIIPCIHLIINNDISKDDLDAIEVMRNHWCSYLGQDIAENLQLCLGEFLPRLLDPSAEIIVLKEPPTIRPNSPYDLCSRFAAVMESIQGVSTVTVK
Procedure, shortened: as §1

Measured: log2 ratio of Biotin-Ahx-Ub-VS probe labelling

USP24, sequence (Q9UPU5 whole entry): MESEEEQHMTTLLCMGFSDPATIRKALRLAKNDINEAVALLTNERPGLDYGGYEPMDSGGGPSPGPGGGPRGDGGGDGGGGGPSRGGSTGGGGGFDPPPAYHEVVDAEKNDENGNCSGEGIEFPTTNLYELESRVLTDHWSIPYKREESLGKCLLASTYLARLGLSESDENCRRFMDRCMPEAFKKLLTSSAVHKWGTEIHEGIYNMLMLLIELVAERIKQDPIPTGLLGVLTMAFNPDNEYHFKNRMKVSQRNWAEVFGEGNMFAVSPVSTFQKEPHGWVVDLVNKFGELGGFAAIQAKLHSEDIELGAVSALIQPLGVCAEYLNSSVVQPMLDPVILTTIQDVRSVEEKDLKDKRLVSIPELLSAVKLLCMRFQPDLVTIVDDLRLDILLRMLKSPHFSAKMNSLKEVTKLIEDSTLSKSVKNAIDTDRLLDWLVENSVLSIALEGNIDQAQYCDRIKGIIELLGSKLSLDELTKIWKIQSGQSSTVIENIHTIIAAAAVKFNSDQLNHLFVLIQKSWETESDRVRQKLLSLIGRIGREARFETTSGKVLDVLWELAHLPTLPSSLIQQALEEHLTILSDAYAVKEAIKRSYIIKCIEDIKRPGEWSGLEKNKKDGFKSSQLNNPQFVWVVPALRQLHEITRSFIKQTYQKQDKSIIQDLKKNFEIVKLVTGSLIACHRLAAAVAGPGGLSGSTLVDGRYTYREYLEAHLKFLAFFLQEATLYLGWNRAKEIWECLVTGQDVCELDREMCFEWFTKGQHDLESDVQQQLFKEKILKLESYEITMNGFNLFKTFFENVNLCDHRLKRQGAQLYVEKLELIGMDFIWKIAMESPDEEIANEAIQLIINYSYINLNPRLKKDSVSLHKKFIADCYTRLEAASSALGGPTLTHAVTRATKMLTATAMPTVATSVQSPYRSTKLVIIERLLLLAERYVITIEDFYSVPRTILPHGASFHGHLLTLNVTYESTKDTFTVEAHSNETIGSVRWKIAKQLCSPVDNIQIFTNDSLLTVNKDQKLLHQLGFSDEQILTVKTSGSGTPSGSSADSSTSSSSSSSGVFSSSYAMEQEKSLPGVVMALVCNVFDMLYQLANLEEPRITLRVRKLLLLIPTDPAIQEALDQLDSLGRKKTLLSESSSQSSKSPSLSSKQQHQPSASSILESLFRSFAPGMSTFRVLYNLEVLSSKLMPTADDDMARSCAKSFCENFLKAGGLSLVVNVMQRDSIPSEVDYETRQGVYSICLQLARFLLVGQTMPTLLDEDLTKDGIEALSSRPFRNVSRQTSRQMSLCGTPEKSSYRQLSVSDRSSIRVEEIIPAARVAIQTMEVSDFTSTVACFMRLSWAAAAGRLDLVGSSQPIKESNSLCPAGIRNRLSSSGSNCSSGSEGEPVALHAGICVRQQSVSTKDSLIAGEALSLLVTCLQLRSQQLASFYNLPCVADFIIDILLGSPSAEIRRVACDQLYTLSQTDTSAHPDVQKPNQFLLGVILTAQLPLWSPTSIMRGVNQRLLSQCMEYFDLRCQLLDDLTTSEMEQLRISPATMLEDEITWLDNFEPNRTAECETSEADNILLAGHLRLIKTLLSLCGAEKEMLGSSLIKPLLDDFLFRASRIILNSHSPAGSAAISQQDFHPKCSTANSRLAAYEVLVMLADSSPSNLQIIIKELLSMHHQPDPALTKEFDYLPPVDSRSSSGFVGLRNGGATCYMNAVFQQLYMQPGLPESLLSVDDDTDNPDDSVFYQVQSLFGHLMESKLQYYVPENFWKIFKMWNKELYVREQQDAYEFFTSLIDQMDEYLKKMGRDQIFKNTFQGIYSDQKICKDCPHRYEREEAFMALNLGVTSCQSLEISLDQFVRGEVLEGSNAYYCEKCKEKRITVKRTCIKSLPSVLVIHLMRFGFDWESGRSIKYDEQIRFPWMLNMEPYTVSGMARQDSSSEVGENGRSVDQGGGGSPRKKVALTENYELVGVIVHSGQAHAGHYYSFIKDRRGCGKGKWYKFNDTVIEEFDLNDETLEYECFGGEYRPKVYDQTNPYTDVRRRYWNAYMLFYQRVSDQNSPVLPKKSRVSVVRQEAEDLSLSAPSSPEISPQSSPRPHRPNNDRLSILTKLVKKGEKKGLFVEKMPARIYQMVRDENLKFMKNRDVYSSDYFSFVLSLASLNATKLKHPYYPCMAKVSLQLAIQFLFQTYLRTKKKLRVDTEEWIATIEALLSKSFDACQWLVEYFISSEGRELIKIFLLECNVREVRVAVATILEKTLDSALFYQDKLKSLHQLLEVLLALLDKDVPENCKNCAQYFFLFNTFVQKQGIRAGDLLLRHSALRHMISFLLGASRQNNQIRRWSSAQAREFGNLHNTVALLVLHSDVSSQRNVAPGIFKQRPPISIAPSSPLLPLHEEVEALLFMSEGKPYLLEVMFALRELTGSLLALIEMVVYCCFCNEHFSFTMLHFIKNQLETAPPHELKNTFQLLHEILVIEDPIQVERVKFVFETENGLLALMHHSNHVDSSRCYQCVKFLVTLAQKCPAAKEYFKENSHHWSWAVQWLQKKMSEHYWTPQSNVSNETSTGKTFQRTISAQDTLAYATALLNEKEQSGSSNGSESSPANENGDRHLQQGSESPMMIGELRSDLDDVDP

O=C(CCl)N1CCC(C(O)c2ccc(F)cc2)CC1 (stereo not given)
inactive: USP19 0.0656 | USP22 0.13 | USP24 -0.164 | USP25 0.058 | USP28 -0.0428
